Active and inactive are the calls of the source.
Key:
[1] = E. coli DRC41 culture turbidity changes, primary screen, E. coli filamentation inducer project, strain DRC41, OD650, 48 h (AID 1152);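 further: E. coli MC1000 strain DRC41 lacking acrAB efflux pump and sulA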; details: E. coli DRC41 (acrAB sulA), higher = more signal, called active from +8 up or from −8 down
[2] = small-molecule binders of probe aLefty1, primary screen, biochemical, small-molecule microarray, 635/667 nm fluorescence (AID 1153); details: higher = more signal;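 further: score merges spot fluorescence with signal-to-noise ratio from the scanned slide images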
[3] = PSAC antagonists in infected red cells, primary screen, cell-based, P. falciparum Indochina, OD700, 1 h (AID 1154); details: P. falciparum Indochina infected RBC osmotic lysis, higher = more signal, called active from +8 up or from −8 down
[4] = PSAC antagonists in infected red cells, primary screen, cell-based, P. falciparum Indochina, OD700, 2 h (AID 1155);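 further: lysis reports solute entry through the parasite surface anion channel PSAC; channel blockers reduce lysis of infected cells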; details: P. falciparum Indochina infected erythrocytes, osmotic lysis OD700; higher = more signal, called active from +8 up or from −8 down
[5] = osmotic lysis modulators in infected erythrocytes, primary screen, PSAC antagonist project, cell-based, P. falciparum Indochina, OD700, 3 h (AID 1156); details: higher = more signal, called active from +8 up or from −8 down
[6] = PSAC antagonists in infected red cells, primary screen, cell-based, P. falciparum Indochina, OD700, 18 h (AID 1157); details: P. falciparum Indochina infected erythrocytes, osmotic lysis OD700, 18 h; higher = more signal, called active from +8 up or from −8 down
[7] = modulators of S6 phosphorylation in cells, primary screen, cell-based, A549, cytoblot, luminescence, serum-stimulated (AID 1158); details: A549 phospho-S6 cytoblot, 5 h, higher = more signal;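 further: serum-stimulated A549 lung adenocarcinoma cells; signal is phosphorylated S6 detected by cytoblot immunostaining with HRP secondary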
[8] = biological target: NADPH oxidase 2 (Homo sapiens) (UniProt P04839); assay: NOX2-dependent H2O2 signal modulators, primary screen, NOX inhibitor project, cell-based, HEK293-NOX2, PMA-stimulated, Amplex Red fluorescence (AID 1159); details: 45 min, higher = more signal, called active from +8 up or from −8 down; further: test concentration not given here
NADPH oxidase 2 (Homo sapiens), sequence (P04839 whole entry, looked up): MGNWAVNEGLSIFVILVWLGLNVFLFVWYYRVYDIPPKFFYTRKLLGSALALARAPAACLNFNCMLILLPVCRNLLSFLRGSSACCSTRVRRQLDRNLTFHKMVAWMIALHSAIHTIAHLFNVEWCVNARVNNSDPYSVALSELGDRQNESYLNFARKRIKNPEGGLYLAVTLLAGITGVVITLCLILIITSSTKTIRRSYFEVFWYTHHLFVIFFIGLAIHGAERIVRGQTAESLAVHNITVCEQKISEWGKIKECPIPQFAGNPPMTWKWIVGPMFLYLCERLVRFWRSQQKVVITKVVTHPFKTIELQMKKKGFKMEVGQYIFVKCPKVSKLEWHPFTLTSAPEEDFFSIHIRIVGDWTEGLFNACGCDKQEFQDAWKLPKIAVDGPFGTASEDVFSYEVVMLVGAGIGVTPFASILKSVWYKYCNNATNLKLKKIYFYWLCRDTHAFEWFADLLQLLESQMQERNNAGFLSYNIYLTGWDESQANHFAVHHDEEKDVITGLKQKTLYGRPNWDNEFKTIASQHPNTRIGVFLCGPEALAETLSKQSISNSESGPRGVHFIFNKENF

[9] = biological target: NADPH oxidase 4 (Homo sapiens) (UniProt Q9NPH5); assay: NOX4-dependent H2O2 signal modulators, primary screen, NOX inhibitor project, cell-based, HEK293-NOX4, tetracycline-induced, Amplex Red fluorescence (AID 1160); details: 45 min, higher = more signal, called active from +8 up or from −8 down
NADPH oxidase 4 (Homo sapiens), sequence (Q9NPH5 whole entry, looked up): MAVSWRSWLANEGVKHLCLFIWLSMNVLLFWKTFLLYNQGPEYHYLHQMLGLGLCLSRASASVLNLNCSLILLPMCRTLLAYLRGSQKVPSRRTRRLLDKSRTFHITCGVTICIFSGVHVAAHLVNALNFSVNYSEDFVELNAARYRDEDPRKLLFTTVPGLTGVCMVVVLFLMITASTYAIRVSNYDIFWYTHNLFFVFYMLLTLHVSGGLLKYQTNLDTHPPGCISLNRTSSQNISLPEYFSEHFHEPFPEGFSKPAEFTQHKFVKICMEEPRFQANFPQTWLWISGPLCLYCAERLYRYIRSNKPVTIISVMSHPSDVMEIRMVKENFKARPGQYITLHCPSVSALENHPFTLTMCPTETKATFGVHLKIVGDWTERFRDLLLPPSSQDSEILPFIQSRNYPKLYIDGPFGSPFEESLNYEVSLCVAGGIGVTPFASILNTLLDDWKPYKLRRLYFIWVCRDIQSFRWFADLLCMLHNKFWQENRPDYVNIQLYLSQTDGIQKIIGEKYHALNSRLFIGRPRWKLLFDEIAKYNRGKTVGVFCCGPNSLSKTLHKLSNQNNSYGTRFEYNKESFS

[10] = biological target: NADPH oxidase 5 (Homo sapiens) (UniProt Q96PH1); assay: NOX5-dependent H2O2 signal modulators, primary screen, NOX inhibitor project, cell-based, HEK293-NOX5, Amplex Red fluorescence (AID 1161); details: HEK293-NOX5, ionomycin, 45 min, higher = more signal
NADPH oxidase 5 (Homo sapiens), sequence (Q96PH1 whole entry, looked up): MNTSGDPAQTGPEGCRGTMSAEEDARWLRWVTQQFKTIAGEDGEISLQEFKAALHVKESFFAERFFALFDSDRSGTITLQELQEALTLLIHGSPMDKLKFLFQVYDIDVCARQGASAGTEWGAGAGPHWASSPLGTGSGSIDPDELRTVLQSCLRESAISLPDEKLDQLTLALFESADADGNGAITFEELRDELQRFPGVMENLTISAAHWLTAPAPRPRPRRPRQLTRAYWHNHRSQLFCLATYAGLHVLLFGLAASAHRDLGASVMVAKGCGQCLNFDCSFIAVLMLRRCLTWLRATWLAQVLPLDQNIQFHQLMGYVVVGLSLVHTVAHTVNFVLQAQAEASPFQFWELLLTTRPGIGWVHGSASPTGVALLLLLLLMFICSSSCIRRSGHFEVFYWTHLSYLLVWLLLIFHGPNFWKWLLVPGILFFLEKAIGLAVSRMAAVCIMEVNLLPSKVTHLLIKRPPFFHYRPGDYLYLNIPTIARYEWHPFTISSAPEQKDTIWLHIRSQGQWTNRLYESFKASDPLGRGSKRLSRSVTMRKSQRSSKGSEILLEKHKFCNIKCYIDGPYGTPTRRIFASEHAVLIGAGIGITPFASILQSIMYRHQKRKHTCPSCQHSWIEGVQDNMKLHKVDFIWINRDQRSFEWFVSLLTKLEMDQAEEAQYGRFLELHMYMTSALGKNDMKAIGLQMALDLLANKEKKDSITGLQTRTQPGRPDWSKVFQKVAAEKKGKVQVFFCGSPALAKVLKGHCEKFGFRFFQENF

[11] = A549 cell viability effects, profiling panel, calcein-AM fluorescence, 48 h, basal (AID 1162); details: higher = more signal; further: test concentration not given here
[12] = adipocyte viability effects, profiling panel, cell-based, 3T3-L1 adipocytes, calcein-AM fluorescence, 48 h, basal (AID 1163); details: 3T3-L1 adipocytes viability, higher = more signal; further: test concentration not given here
[13] = HepG2 cell viability effects, profiling panel, calcein-AM fluorescence, 48 h, basal (AID 1164); details: higher = more signal; further: test concentration not given here
[14] = MM1S cell viability effects, profiling panel, calcein-AM fluorescence, 48 h, basal (AID 1165); details: higher = more signal;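 further: viability of MM1S multiple myeloma cells under basal unstimulated conditions; test concentration not given here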
[15] = basal RPMI8226 viability, no added stimulus, profiling panel, cell-based, calcein-AM fluorescence, 48 h, PK04 Diversity Set (AID 1166); details: RPMI8226 myeloma viability, higher = more signal;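 further: cells grown under basal conditions without added stimulus; test concentration not given here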
[16] = basal HepG2 mitochondrial membrane potential changes, profiling panel, cell-based, JC-1 fluorescence, 24 h, 100 nL compound (AID 1167); details: higher = more signal; further: test concentration not given here
[17] = basal 3T3-L1 adipocyte mitochondrial potential changes, profiling panel, cell-based, JC-1 fluorescence, 3T3-L1 adipocytes, 24 h, 100 nL compound (AID 1168); details: JC-1 mitochondrial fluorescence, higher = more signal, called active from +8 up or from −8 down; further: test concentration not given here
[18] = basal RPMI8226 mitochondrial membrane potential changes, profiling panel, cell-based, JC-1 fluorescence, 24 h, 100 nL compound (AID 1169); details: RPMI8226 myeloma, JC-1 mitochondrial potential fluorescence, higher = more signal; further: test concentration not given here
[19] = basal MM1S mitochondrial membrane potential changes, profiling panel, cell-based, JC-1 fluorescence, 24 h, 100 nL compound (AID 1170); details: higher = more signal; further: test concentration not given here
[20] = A549 lung cancer cell viability effects, profiling panel, resazurin fluorescence, 24 h, PK04 Diversity Set (AID 1171); details: higher = more signal, called active from +8 up or from −8 down; further: test concentration not given here

SMILES | z-score [1] | composite z-score [2] | z-score [3] | z-score [4] | z-score [5] | z-score [6] | z-score [7] | z-score [8] | z-score [9] | z-score [10] | z-score [11] | z-score [12] | z-score [13] | z-score [14] | z-score [15] | z-score [16] | z-score [17] | z-score [18] | z-score [19] | z-score [20]
O=C(CS)NCCCCCNC(=O)[C@@H]1C[C@@H]2C(=O)NCC(=O)N2[C@@H]1c1cccc(OCCO)c1 | 3.02 (inactive) | 0.269 | 2.11 (inactive) | 0.151 (inactive) | -1.32 (inactive) | -1.85 (inactive) | 1.86 | 1.52 (inactive) | 1.06 (inactive) | 1.49 | 0.686 | 0.45 | 0.938 | 0.231 | 0.842 | 1.85 | -0.102 (inactive) | -0.738 | -0.249 | -0.696 (inactive)
CCOC(=O)C[C@H]1[C@H](OC(=O)c2cc3ccccc3oc2=O)[C@@H](NC(=O)CC(C)C)c2cc(OCCCO)ccc2N1C(=O)c1ccccc1 | 2.61 (inactive) | -0.0601 | 0.522 (inactive) | -1.18 (inactive) | 0.71 (inactive) | -2.17 (inactive) | 1.96 | -0.403 (inactive) | 0.0665 (inactive) | 0.622 | -0.276 | 1.52 | 0.314 | 0.117 | -0.0793 | 1.14 | 0.9 (inactive) | -0.882 | 0.915 | -1.33 (inactive)
COc1cc2c(cc1OC)CN(C(=O)[C@H]1[C@@H]3C(=O)O[C@@H](c4ccccc4)[C@@H](c4ccccc4)N3[C@@H](c3ccccc3OCCO)[C@]13C(=O)Nc1ccc(C#CCCO)cc13)CC2 | -0.667 (inactive) | 0.112 | 3.11 (inactive) | 1.89 (inactive) | 1.89 (inactive) | 0.835 (inactive) | -0.482 | 1.44 (inactive) | 1.26 (inactive) | 0.819 | 0.228 | -0.538 | -0.368 | -0.217 | -0.33 | -0.641 | 0.451 (inactive) | -0.377 | -0.96 | 0.426 (inactive)
O=C1C2C=CC(C(O)c3cc(C(F)(F)F)cc(C(F)(F)F)c3)N(Nc3ccccc3)C2C(=O)N1c1ccccc1 (stereo not given) | -0.355 (inactive) | 0.345 | 4.95 (inactive) | 2.77 (inactive) | -2.01 (inactive) | 2.64 (inactive) | -0.62 | 0.376 (inactive) | -4.65 (inactive) | -1.33 | 1.3 | -1.48 | 0.662 | -2.24 | -3.52 | -4.32 | -1.36 (inactive) | -0.982 | -0.994 | 0.626 (inactive)
COC(=O)c1c(CC[C@@H](CO)NC(=O)NCCc2c[nH]c3ccccc23)oc(C(=O)Cc2ccccc2)c1C(=O)OC | 0.659 (inactive) | -0.423 | 7.43 (inactive) | -0.0918 (inactive) | -0.366 (inactive) | -1.01 (inactive) | 0.814 | -2.09 (inactive) | -1.16 (inactive) | -0.595 | -0.22 | 1.12 | -0.496 | 0.49 | 0.459 | -1.27 | -0.484 (inactive) | 0.636 | 0.0389 | 0.926 (inactive)
CCCCN1CC=CC23O[C@@H]4/C=C\CCCOC(=O)C4[C@H]2C(=O)N(CCCCCO)[C@@H]3C1=O (stereo not given in full) | -0.852 (inactive) | -0.328 | 0.896 (inactive) | 0.481 (inactive) | -0.765 (inactive) | 0.0625 (inactive) | -0.782 | 1.07 (inactive) | -0.18 (inactive) | 1.74 | -0.234 | 1.14 | -0.195 | 1.46 | 0.0001 | -0.327 | 0.783 (inactive) | 0.163 | -0.0801 | 0.356 (inactive)
CC[C@@H]1C=C(C(=O)O)[C@H](c2ccc(C)cc2)N1S(=O)(=O)c1ccc(C)cc1 | -0.557 (inactive) | 0.0582 | 1.08 (inactive) | 0.661 (inactive) | -0.245 (inactive) | 0.856 (inactive) | -0.362 | 0.587 (inactive) | -0.57 (inactive) | -1.24 | -0.795 | -0.235 | -0.997 | 0.0477 | 0.365 | 0.0562 | 0.348 (inactive) | 0.637 | -0.643 | 0.357 (inactive)
C#CCNCc1ccccc1 | -0.131 (inactive) | -0.235 | 0.229 (inactive) | 0.876 (inactive) | -0.116 (inactive) | 0.409 (inactive) | -0.255 | -12.1 (active) | -0.493 (inactive) | 0.615 | -0.29 | -0.0255 | 0.331 | 0.612 | -0.523 | -0.221 | -0.815 (inactive) | -0.804 | -0.00594 | 0.0196 (inactive)

Source: PubChem BioAssay
